PubChem BioAssay AID743379 (National Center for Advancing Translational Sciences (NCATS), 2014)
Activity calls are given as the source filed them. Calls come from the whole dose curve.

molecular target: Phosphatidylinositol 5-phosphate 4-kinase type-2 beta (Homo sapiens) (UniProt P78356); assay: qHTS for Inhibitors of PI5P4K: PI5P4K-beta 32P-ATP TLC Secondary Assay for Probe SAR; conditions: recombinant PI5P4K-beta, 32P-ATP TLC lipid kinase assay
Excerpt: In addition to finding PI5P, we discovered the type II phosphatidylinositol 5-phosphate 4-kinase (PI5P4K) family (alpha, beta, gamma isoforms) that catalyze the conversion of PI5P to PI(4,5)P2. Alternatively, PI(4,5)P2 can also be synthesized through phosphatidylinositol-4-phosphate (PI4P) by the type I phosphatidylinositol 4-phosphate 5-kinases (PI4P5K). These PI5P4K enzymes therefore represent one way by which cells can regulate endogenous PI5P levels and play important roles in insulin signaling and in stress responses. […] A qHTS PI5P4K-alpha ADP-Glo assay was developed to identify specific modulators of human PI5P4K, phosphatidylinositol-5-phosphate 4-kinase (Type II PIPK). To confirm that the active compounds and their analogs were true and selective inhibitors, a secondary Thin-layer Chromatography (TLC) assays against recombinant PI5P4K-alpha, PI4P5K-alpha or PI5P4K-beta that utilize a radioactively labeled ATP were developed. The data herein is the result of the PI5P4K-beta TLC assay. […]
The kinase reaction was carried out in a total of 50 microL of kinase buffer (50 mM HEPES pH 7.4 and 10 mM MgCl2) containing 20 microM of the lipids that were suspended by sonication. […] The radiolabeled product, PI(4,5)P2, was quantified with a phosphorimager (Molecular Dynamics, STORM840, GE Healthcare, Waukesha, WI, USA).

Phosphatidylinositol 5-phosphate 4-kinase type-2 beta (Homo sapiens), sequence (P78356 whole entry, looked up, canonical isoform): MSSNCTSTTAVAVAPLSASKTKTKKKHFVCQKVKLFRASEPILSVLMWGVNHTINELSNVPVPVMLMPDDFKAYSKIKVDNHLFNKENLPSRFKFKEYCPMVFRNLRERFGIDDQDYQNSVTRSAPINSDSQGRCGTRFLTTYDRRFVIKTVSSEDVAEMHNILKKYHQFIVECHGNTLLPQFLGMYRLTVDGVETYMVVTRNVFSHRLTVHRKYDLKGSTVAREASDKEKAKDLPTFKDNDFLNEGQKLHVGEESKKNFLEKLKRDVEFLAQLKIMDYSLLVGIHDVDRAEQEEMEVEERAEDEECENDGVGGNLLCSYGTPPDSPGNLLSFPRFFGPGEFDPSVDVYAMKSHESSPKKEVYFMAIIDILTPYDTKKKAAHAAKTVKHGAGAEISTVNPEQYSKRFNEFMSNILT

With `O=C1Nc2ccc(C(=O)c3ccco3)cc2/C1=C/c1cc(Cl)c(O)c(Cl)c1` as the molecule, how does the Potency read?
The Potency was 890 nM (active).
